Results: PubChem BioAssay (NCATS)
Results filed as inconclusive are left out. Entries that show only a call come without a potency. Activity calls are given as the source filed them. Unless noted, calls come from the whole dose curve; as a rule, active = well fitted curve in the direction sought with a large enough effect; inconclusive = small, poorly fitted or top-dose-only effect, or another doubt; inactive = no such curve, though single readings can be large; an effect the other way counts as inactive or inconclusive.

Columns and labels:
[1] = Confirmation and Secondary Assay for Modulators of Hemoglobin Beta Chain Splicing at IVS2 654 locus (AID 910);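 note: HeLa cells stably carrying EGFP split by mutant beta-globin IVS2-654 intron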
Summary of the method: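 HeLa cells stably expressing EGFP interrupted by β-globin IVS2-654 intron, seeded overnight in Opti-MEM/2% FCS, then treated 2 days at 37 °C. Restored splicing read as total peak GFP intensity per well by laser scanning cytometry (488 nm excitation, 500–520 nm emission); 500 nM antisense PNA as control.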

[2] = Confirmation and Secondary Assay for Modulators of Hemoglobin Beta Chain Splicing at IVS2 705 locus (AID 930);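 note: HeLa cells stably expressing the EGFP-705 splicing reporter; GFP fluorescence per well restored by corrected splicing of the IVS2-705 intron in EGFP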
Summary of the method: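 First, HeLa EGFP-705 cells are seeded at 500/well in Optimem with 2% FCS and left overnight. Next, compound or DMSO is added for 2 days. Finally wells are laser-scanned and total peak GFP intensity scored.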

[3] = qHTS Assay for Lipid Storage Modulators (AID 1519; calls by dose curve); settings: Drosophila S3 cells, BODIPY lipid droplet/cell ratio, laser cytometry, cells loaded with oleic acid; for activity change, negative = inhibition: at 57.5 µM (top of the series)
Summary of the method: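 Cells seeded at 5,000 per well were treated with compounds over a concentration series and loaded with oleic acid (400 uM, as added). Lipid droplet fluorescence (488 nm excitation, 500-530 nm channel) was read by laser-scanning cytometry and normalized to 20 uM Triacsin C.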

[4] = biological target: Ubiquitin carboxyl-terminal hydrolase 1 (Homo sapiens) (UniProt O94782); experiment: Inhibitors of USP1/UAF1: Pilot qHTS (AID 504865);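 note: rhodamine fluorescence freed from ubiquitin-rhodamine substrate followed over time; top concentration of the series differs between compounds; nearly all actives have a fitted effect of over 35% in size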
Summary of the method: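 1nM USP1/UAF1 + cpd, 15 min RT; start w/ Ub-Rho 150nM final; kinetic FL 480/540 nm, 6 reads q60 s. Buffer 50mM HEPES pH 7.8, 0.5mM EDTA, 1mM TCEP, 0.01% Tween-20, 0.1 mg/ml BSA.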

[5] = biological target: Cytochrome P450 3A4 (Homo sapiens) (UniProt P08684); experiment: qHTS Assay for Activators of Cytochrome P450 3A4 (AID 885); note: nearly all actives have a fitted effect of over 65% in size
Summary of the method: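 Quantitative HTS format: compounds preincubated with 20nM human CYP3A4 and Luciferin-PPXE substrate at KM, reaction started by NADPH regeneration, stopped after 60 min, luciferase luminescence read 20 min later.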

[6] = measured here: cell count channel max response
[7] = measured here: lipid channel max response

Chain of Ubiquitin carboxyl-terminal hydrolase 1 (Homo sapiens) (O94782 whole entry, looked up): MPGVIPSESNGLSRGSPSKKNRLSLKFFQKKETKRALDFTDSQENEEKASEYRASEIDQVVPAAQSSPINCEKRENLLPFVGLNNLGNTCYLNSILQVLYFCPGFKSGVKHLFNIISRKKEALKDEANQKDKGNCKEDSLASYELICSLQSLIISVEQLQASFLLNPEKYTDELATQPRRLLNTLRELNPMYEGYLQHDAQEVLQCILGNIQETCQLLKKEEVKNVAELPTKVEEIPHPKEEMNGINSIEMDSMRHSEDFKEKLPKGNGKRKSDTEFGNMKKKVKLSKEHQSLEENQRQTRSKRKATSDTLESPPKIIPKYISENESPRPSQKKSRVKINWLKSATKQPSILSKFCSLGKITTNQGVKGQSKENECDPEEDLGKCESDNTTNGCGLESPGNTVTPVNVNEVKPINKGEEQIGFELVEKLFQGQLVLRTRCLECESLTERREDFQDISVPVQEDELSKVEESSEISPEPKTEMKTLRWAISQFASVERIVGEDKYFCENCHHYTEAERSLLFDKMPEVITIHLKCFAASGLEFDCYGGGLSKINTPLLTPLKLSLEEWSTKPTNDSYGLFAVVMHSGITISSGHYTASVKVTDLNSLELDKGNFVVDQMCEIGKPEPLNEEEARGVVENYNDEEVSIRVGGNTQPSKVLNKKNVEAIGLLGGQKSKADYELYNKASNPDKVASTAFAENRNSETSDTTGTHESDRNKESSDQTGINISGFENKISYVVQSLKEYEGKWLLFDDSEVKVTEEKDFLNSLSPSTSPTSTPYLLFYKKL
Chain of Cytochrome P450 3A4 (Homo sapiens) (P08684 whole entry, looked up): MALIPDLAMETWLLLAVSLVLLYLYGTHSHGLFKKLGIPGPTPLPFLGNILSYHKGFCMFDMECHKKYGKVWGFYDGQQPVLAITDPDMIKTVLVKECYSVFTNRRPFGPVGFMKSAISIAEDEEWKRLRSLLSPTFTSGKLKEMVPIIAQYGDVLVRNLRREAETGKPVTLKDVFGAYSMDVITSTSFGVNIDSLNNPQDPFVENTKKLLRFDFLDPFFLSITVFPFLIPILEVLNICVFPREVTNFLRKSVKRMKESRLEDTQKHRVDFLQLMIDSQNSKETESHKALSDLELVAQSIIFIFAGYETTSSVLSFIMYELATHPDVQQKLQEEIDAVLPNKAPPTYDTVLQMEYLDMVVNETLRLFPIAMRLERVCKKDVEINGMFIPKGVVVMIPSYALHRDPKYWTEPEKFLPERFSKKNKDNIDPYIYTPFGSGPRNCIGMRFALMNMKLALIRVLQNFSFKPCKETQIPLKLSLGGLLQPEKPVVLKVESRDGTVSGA

Row | Compound | Potency [1] | Potency [2] | activity change, negative = inhibition [3] | max response [3, 6] | max response [3, 7] | Potency [4] | Potency [5]
1 | COC(=O)C1C(O)CC[C@@H]2CN3CCc4c([nH]c5ccccc45)C3C[C@@H]12 (some centres not stated) | inactive | inactive | 4.48% (inactive) | 19.7% | 26.3% | inactive | –
2 | CC1(C)C(=O)C2C[C@]3(O)C4=CC(=O)OC(c5ccoc5)[C@]4(C)CCC3[C@](C)(C2=O)C1CC(=O)O (some centres not stated) | inactive | inactive | 3.73% (inactive) | 1.91% | 6.28% | inactive | inactive
3 | C=C1CCC(=O)C(C)CCC2C1CC2(C)C (configuration not stated) | inactive | inactive | 1.2% (inactive) | 13.1% | 14.5% | inactive | inactive
4 | COc1ccc(C(=O)c2ccc(O)cc2)c(O)c1O | inactive | inactive | 4.3% (inactive) | 2.91% | 8.25% | inactive | –
5 | NCC1O[C@@H](OC2C(N)C[C@H](N)[C@@H](O[C@H]3OC(CO)C(O)C(N)C3O)C2O)C(O)C(O)C1O (some centres not stated) | inactive | inactive | 12.1% (inactive) | 13.1% | 29.6% | inactive | –
6 | O=C(O)CCC(=O)OC[C@@H](NC(=O)C(Cl)Cl)C(O)c1ccc([N+](=O)[O-])cc1 (some centres not stated) | inactive | inactive | 7.24% (inactive) | 16.6% | 25.2% | inactive | –
7 | O=C(/C=C/c1ccccc1)c1ccc(O)cc1 | inactive | inactive | 4.07% (inactive) | -2.42% | 2.04% | inactive | inactive
8 | CCCCN1CCCCC1C(=O)Nc1c(C)cccc1C (configuration not stated) | inactive | inactive | 7.02% (inactive) | 11.8% | 21.2% | inactive | inactive
9 | COc1ccc(C2Oc3cc(OC)cc(OC)c3CC2O)cc1 (configuration not stated) | inactive | inactive | 5.15% (inactive) | 15.1% | 23.9% | inactive | inactive
10 | CC1(C)C[C@@H]2C(=O)CCC3O[C@@]3(C)CCC21 (some centres not stated) | inactive | inactive | 3.76% (inactive) | 20.7% | 26.4% | inactive | inactive
11 | CO[C@]12CC(COC(=O)c3cncc(Br)c3)CN(C)[C@@H]1Cc1cn(C)c3cccc2c13 (some centres not stated) | inactive | inactive | 10.2% (inactive) | 10.9% | 29% | inactive | inactive
12 | O=c1c2ccccc2oc2ccccc12 | inactive | inactive | 15% (inactive) | 9.44% | 28% | inactive | –
13 | CC1(C)SC2C(NC(=O)COc3ccccc3)C(=O)N2C1C(=O)O (configuration not stated) | inactive | inactive | 3.45% (inactive) | 17.3% | 22.6% | inactive | –
14 | COc1ccc(C2CC(=O)c3ccc(OC)cc3O2)cc1 (configuration not stated) | inactive | inactive | 10.2% (inactive) | 32.1% | 45.7% | inactive | inactive
15 | COc1cccc(O)c1O | inactive | inactive | 7.71% (inactive) | 9.09% | 20.7% | inactive | –
16 | COC(=O)C1OC(=O)C2O[C@@]23[C@]2(C)C(OC(C)=O)CC4C(C)(C)C(=O)CC[C@]4(C)C2CC[C@@]13C (some centres not stated) | inactive | inactive | -1.69% (inactive) | -0.434% | 4.55% | inactive | inactive
17 | Oc1ccc2c(c1)OC(c1ccc(O)c(O)c1)C(O)C2 (configuration not stated) | inactive | inactive | 6.52% (inactive) | -5.73% | 1.34% | inactive | inactive
18 | CC(=O)OCC(=O)[C@]1(O)C(C)CC2C3CCC4=CC(=O)C=C[C@@]4(C)[C@]3(F)C(O)C[C@@]21C (some centres not stated) | inactive | inactive | -6.8% (inactive) | 9.77% | 2.72% | inactive | –
19 | COC(=O)CC1C(C)(C)C(OC(C)=O)C2CC3=C4CC(=O)OC(c5ccoc5)[C@]4(C)CCC3[C@@]1(C)C2=O (some centres not stated) | inactive | inactive | -5.96% (inactive) | 14.6% | 10% | inactive | inactive
20 | COc1cc2cc[n+]3cc4c(OC)c(OC)ccc4cc3c2cc1OC | inactive | inactive | 10.9% (inactive) | 22.9% | 39.6% | inactive | inactive

Row | Compound | Potency [1] | Potency [2] | activity change, negative = inhibition [3] | max response [3, 6] | max response [3, 7] | Potency [4] | Potency [5]
21 | CC1(C)CCC2(C(=O)O)CC[C@]3(C)C(=CCC4[C@]5(C)CCC(O)C(C)(C)C5C(O)C[C@]43C)C2C1 (some centres not stated) | inactive | inactive | 10.3% (inactive) | 9.57% | 24.8% | inactive | inactive
22 | COc1c(O)cc2c(-c3ccccc3)cc(=O)oc2c1OC | inactive | inactive | 5.27% (inactive) | 6.33% | 14.2% | inactive | inactive
23 | CC(=O)N[C@@H](Cc1c[nH]c2ccccc12)C(=O)O | inactive | inactive | 5.86% (inactive) | 17.1% | 24.9% | inactive | –
24 | CCOC(=O)OC(C)OC(=O)C1N2C(=O)C(NC(=O)C(N)c3ccccc3)C2SC1(C)C (configuration not stated) | inactive | inactive | 6.11% (inactive) | 21.6% | 29.1% | inactive | –
25 | CC1(C)C2(Cl)C(Cl)C(Cl)C(Cl)(C(Cl)Cl)C1(Cl)C2Cl (configuration not stated) | inactive | inactive | 3.3% (inactive) | 3.76% | 3.86% | inactive | –
26 | C=C1C[C@@]23C[C@@]1(O)CCC2[C@@]12C=CC(O)[C@](C)(C(=O)O1)C2C3C(=O)O (some centres not stated) | inactive | inactive | 1.95% (inactive) | 6.93% | 10.6% | inactive | –
27 | CC(=O)[C@]1(O)CCC2C3CCC4=CC(=O)CC[C@@]4(C)C3CC[C@]21C (some centres not stated) | inactive | inactive | 5.01% (inactive) | 6.92% | 12.7% | inactive | –
28 | NCC1O[C@@H](OC2C(N)CC(N)C(O)C2O[C@@H]2OC(CO)C(O)C2O)C(N)C(O)C1O (some centres not stated) | inactive | inactive | 6.74% (inactive) | 5.17% | 12.7% | inactive | –
29 | COc1ccc(-c2coc3c(O)c(OC)ccc3c2=O)cc1 | inactive | inactive | 2.6% (inactive) | 25.3% | 28.5% | inactive | inactive
30 | CC(=O)OC1CC(OC(C)=O)[C@]2(C)C(CC(=O)[C@]3(C)C2CC[C@@]2(C)C(C(=O)O)OC(=O)C4OC423)C1(C)C (some centres not stated) | inactive | inactive | 3.41% (inactive) | 10.8% | 15.4% | inactive | inactive
31 | Cc1cc(O)c(C=O)c(O)c1C(=O)O | inactive | inactive | 3.98% (inactive) | 6.58% | 11.5% | inactive | inactive
32 | COc1cc(-c2cc(=O)c3c(O)c(OC)c(OC)c(OC)c3o2)cc(OC)c1OC | inactive | inactive | 0.715% (inactive) | 5.14% | 8.84% | inactive | –
33 | COc1cc(O)cc(OC)c1OC | inactive | inactive | 1.28% (inactive) | -14% | -12.4% | inactive | inactive
34 | COC1C(O)CC(=O)OC(C)C/C=C/C=C/[C@@H](OC2CCC(N(C)C)C(C)O2)C(C)C[C@@H](CC=O)[C@@H]1O[C@H]1OC(C)[C@H](O[C@@H]2C[C@@](C)(O)C(O)C(C)O2)C(N(C)C)C1O (some centres not stated) | inactive | inactive | 4.53% (inactive) | 15.4% | 26.5% | inactive | –
35 | C[C@]12CCC3c4ccc(OC(=O)c5ccccc5)cc4CCC3C1CCC2=O (some centres not stated) | inactive | inactive | 11.1% (inactive) | 14.4% | 28.4% | inactive | –
36 | Cc1onc(-c2ccccc2Cl)c1C(=O)NC1C(=O)N2C1SC(C)(C)C2C(=O)O (configuration not stated) | inactive | inactive | 9.93% (inactive) | 11.3% | 24.6% | inactive | –
37 | O=S(=O)(O)c1cc(N=C=S)ccc1/C=C/c1ccc(N=C=S)cc1S(=O)(=O)O | inactive | inactive | 9.64% (inactive) | -3.47% | 10.3% | inactive | –
38 | COc1ccc(-c2coc3cc(O)ccc3c2=O)c(OC)c1 | inactive | inactive | -0.403% (inactive) | 3.06% | 3.26% | inactive | –
39 | CC(CCC(=O)O)C1CCC2C3CC[C@H]4CC(O)CC[C@@]4(C)C3CC(O)[C@]12C (some centres not stated) | inactive | inactive | 8.52% (inactive) | -1.9% | 10.5% | inactive | –
